“And” between values parts separate entries of the source, which are not always exact repeats. Identical values can stand only once. Unmarked numbers belong to inactive results.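 Rule for the calls: active = differentiation response of at least 50%, scaled between solvent and reference control, from cells with both markers; inactive = the rest.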 Peptide text beside a SMILES is read from it.
assay: promoters of myeloid differentiation in arrested cells, primary screen, cell-based, GFP/MAC1 double positive, flow cytometry, validation set (AID 588685); conditions: ER-HoxA9 marrow cells, active compounds read high, normalized: vehicle 0, fulvestrant 100;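 note: compound exposure lasts four days before antibody staining and flow analysis; 0% = DMSO wells and 100% = 5 µM fulvestrant positive control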

SMILES | differentiation response
COc1ccc2cc(C3(C)NC(=O)NC3=O)ccc2c1 (configuration not stated) | 7.2%
CC1(C)CC(=O)c2c(nc3ccccc3c2N)C1 | 0.24%
Cc1ccccc1C(=O)Oc1ccc(Sc2ccc(O)cc2)cc1 | -1.71%
O=C(NC1CC1)C1CCN(C2CCN(C(=O)Cc3ccc(F)cc3)CC2)CC1 | 6.55%
CCc1cc(/C(Cc2ccccn2)=N\O)c(O)cc1O | -5.6%
CC(=O)NC(CC(C)C)C(=O)NC(Cc1ccccc1)C(N)=O (stereo not drawn) (Ac-Leu-Phe-NH2; configuration not given here) | -4.57%
CN(C)c1ccc(C(CN)c2c[nH]c3ccccc23)cc1 (configuration not stated) | -16.3%
CCn1cc(C(=O)O)c(=O)c2ccc(C)nc21 | -4.57%
CN1[C@@H]2CC(OC(=O)[C@H](CO)c3ccccc3)C[C@H]1[C@@H]1O[C@@H]12 (some centres not stated) | -3.11% and -2.4%
CCOc1cc2c3c(c1)C(C)=CC(C)(C)N3C(=O)C2=O | -0.8%
Cc1ccc(C)c(OCCCC(C)(C)C(=O)O)c1 | 6.11%
CC1(C)C(=O)OC(C(=O)c2ccc(Cl)cc2)C(C)(C)C1=O (configuration not stated) | -4.64%
CC1(CC(=O)Nc2ccccc2)NC(=S)N(c2ccccc2)N1 (configuration not stated) | -18.4%
COc1cc2c(cc1OC)C(C)=NC1(CCCCC1)C2 | -14.8%
Cc1occc(=O)c1O | -4.91%
COC1CCN(Cc2cn(Cc3ccccc3)nc2-c2cc3ccccc3o2)CC1 | -9.53%
COc1cccc2c(O)cc(=O)n(C)c12 | -21.6%
CCN1C(=O)C(CC(=O)Nc2ccc(F)cc2)N(Cc2ccco2)C1=S (configuration not stated) | 18.7%
O=C(Cc1ccccc1[N+](=O)[O-])NCc1ccncc1 | -15.2%
O=C1CC2(CCCC2)CC(=O)N1CCCCN1CCN(c2ncccn2)CC1 | 12%
CCC(=O)c1ccc(OCc2ccc(C(=O)OC)cc2)cc1 | -23.6%
COc1cccc(NC(=O)C2CC(=O)OC23CCOC(C)(C)C3)c1 (configuration not stated) | -2.46%
